From PubChem BioAssay (EPA / NIEHS)
Where “and” joins values, the source holds several entries; their conditions need not be identical. Equal entries are not always repeated. The source holds several records for some structures; these can differ, active in one and inactive in another. Calls of active or inactive are those of the source. The calls were made as follows: active = hit-call score of the fitted dose curve at least 0.9, where 1 is the maximum; inactive = score below 0.9.

Assay: ATG_CRE_CIS: Attagene CIS-FACTORIAL HepG2 Assay for human cAMP Responsive Element (CRE) binding protein 3 (AID 2282926)
Details: HepG2 CRE cis-reporter, Attagene multiplexed mRNA; actives raise or lower the signal
In short: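 Endogenous CRE-binding activity in HepG2 is reported through a cis-regulated transfected reporter. Following a day of exposure, mRNA levels are determined by reverse transcription PCR and fluorescent fragment analysis; fits run in both directions versus DMSO.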
With `C[C@]12CCC(=O)C=C1CC[C@@H]1[C@@H]2CC[C@]2(C)C(=O)CC[C@@H]12` the outcome was “inactive”.
In the case of `O=S(=O)(O)C(F)(F)C(F)(F)C(F)(F)C(F)(F)C(F)(F)C(F)(F)F`, the outcome is reported as “inactive”.
For `CCOP(=S)(OCC)SCSC(C)(C)C`, the outcome was “inactive”.
In the case of `O=C(NC(=O)c1cc(F)c(F)cc1Cl)Nc1cc(F)ccc1N1CCC(C(=O)O)CC1`, the outcome is reported as “inactive”.
For `CC(c1ccc(O)cc1)(c1ccc(O)cc1)c1ccc(O)cc1`, the AC50 was 8.32 µM (active).
For `ClC1=C(Cl)[C@]2(Cl)[C@@H]3[C@@H](Cl)[C@H]4O[C@H]4[C@@H]3C1(Cl)C2(Cl)Cl`, the outcome was “inactive”.
With `Cc1ccccc1[N+](=O)[O-]` the outcome was “inactive”.
In the case of `ClC1=C(Cl)[C@]2(Cl)[C@@H]3[C@H]4C[C@H]([C@@H]5O[C@H]45)[C@@H]3[C@@]1(Cl)C2(Cl)Cl`, the outcome is reported as “inactive”.
With `Oc1c(Cl)c(Cl)c(Cl)c(Cl)c1Cl` the AC50 was 19.3 µM (active) and 10.2 µM (active) and the outcome was “inactive”.
With `CCCCCCCCCc1ccc(O)cc1` the outcome was “inactive”.
In the case of `O=S(=O)(O)C(F)(F)C(F)(F)C(F)(F)C(F)(F)F`, the outcome is reported as “inactive”.
In the case of `Cc1cc(-c2ccc(N)c(C)c2)ccc1N`, the outcome is reported as “inactive”.
With `CC#Cc1cc(C)nc(Nc2ccccc2)n1` the outcome was “inactive”.
For `O=C(O)C(F)(F)C(F)(F)C(F)(F)C(F)(F)C(F)(F)C(F)(F)C(F)(F)C(F)(F)F`, the outcome was “inactive”.
In the case of `O=C(O)C(F)(F)C(F)(F)C(F)(F)C(F)(F)C(F)(F)C(F)(F)C(F)(F)C(F)(F)C(F)(F)F`, the AC50 is reported as 62.2 µM (active) and the outcome is reported as “inactive”.
For `CCCCCCCCCC[N+](C)(C)CCCCCCCCCC`, the outcome was “inactive”.
With `CCC(=O)O[C@H]1CC[C@H]2[C@@H]3CCC4=CC(=O)CC[C@]4(C)[C@H]3CC[C@]12C` the AC50 was 144 µM (active) [middle of 4 runs].
